This passage reports growth results from PubChem BioAssay (NCI).

Structures are written as SMILES. About 83,000 compounds went through this panel and 20% of them were active in at least one assay; those are over-represented in the sample as a whole.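 Method: cells in 96-well plates; compound added at one concentration; 48 h incubation; percent growth measured; values under 10 scored active.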 Unmarked numbers belong to inactive results. Active and inactive are the calls of the source.

Test systems include NCI/ADR-RES ovarian; T-47D breast; BT-549 breast; MDA-MB-435 melanoma; SW-620 colon; MCF7 breast; HCT-116 colon; HCC-2998 colon; KM12 colon.
Common to all, as to assay: NCI-60 one-dose screen, 48 h (100 = growth as untreated, 0 = no growth, -100 = all killed)
Common to all, as to conditions: 10 µM unless noted

`CCOc1ccccc1C(=O)OCC(Cl)(Cl)Cl`: the growth with NCI/ADR-RES ovarian is 108%; in the assay with T-47D breast, 90.6%; in the assay with BT-549 breast, 106%; in the assay on MDA-MB-435 melanoma, 107%; in the assay with SW-620 colon, 110%; in the assay with MCF7 breast, 99.4%. For the same compound, the growth in the assay with HCT-116 colon is 105%; in the assay on HCC-2998 colon, 101%; with KM12 colon it was 101%.

On to `CC(C)CCC1(CCCl)C(=O)NC(=O)NC1=O`, for which the growth with NCI/ADR-RES ovarian was 102%; with T-47D breast, 105%; in the assay with BT-549 breast, 102%; with MDA-MB-435 melanoma it was 97%; in the assay with SW-620 colon, 98.9%; in the assay on MCF7 breast, 96.4%. Moreover, the growth in the assay with HCT-116 colon was 100%; in the assay with HCC-2998 colon, 107%; in the assay with KM12 colon it was 108%.

Take `c1cc2c(c3c1CCNC3)OCO2`: the growth with NCI/ADR-RES ovarian is 101%; in the assay with T-47D breast it was 90.4%; in the assay with BT-549 breast, 97.4%; in the assay on MDA-MB-435 melanoma, 106%; with SW-620 colon, 112%; with MCF7 breast, 92.7%. Further, the growth was 99% with HCT-116 colon, 102% in the assay on HCC-2998 colon and 106% in the assay on KM12 colon.

Turning to `CCCCCCCCC(CO)NCCc1ccccc1` (stereo unspecified), the growth with NCI/ADR-RES ovarian is 112%; in the assay on T-47D breast it was 96%; in the assay with BT-549 breast it was 114%; with MDA-MB-435 melanoma, 103%; in the assay on SW-620 colon it was 96.2%; in the assay on MCF7 breast it was 103%. For the same compound, the growth in the assay with HCT-116 colon was 78.8%; in the assay on HCC-2998 colon, 111%; with KM12 colon, 99.9%.

Consider `Cc1ccc(S(=O)(=O)C(Cl)(Cl)Cl)cc1`, for which the growth with NCI/ADR-RES ovarian was 89.1%; in the assay on T-47D breast it was 78.4%; in the assay with BT-549 breast, 92.1%; with MDA-MB-435 melanoma, 97.1%; in the assay with SW-620 colon, 99.3%; in the assay on MCF7 breast, 98.6%. For the same compound, the growth in the assay on HCT-116 colon is 87.3%; in the assay with HCC-2998 colon it was 107%; in the assay with KM12 colon it was 101%.

As to `COc1ccc(C2=CC(c3ccc(OC)c(OC)c3)c3c(c4ccccc4oc3=O)O2)cc1OC` (stereo unspecified), the growth was 29% in the assay with NCI/ADR-RES ovarian; 35% in the assay with T-47D breast; -4.49% (active) in the assay on BT-549 breast; -72.9% (active) with MDA-MB-435 melanoma; 18.5% in the assay on SW-620 colon; 11.8% in the assay with MCF7 breast. In addition, the growth with HCT-116 colon was 24.2%; in the assay on HCC-2998 colon it was 31.4%; with KM12 colon, 16.2%.

In the case of `COc1ccc(C(=O)c2cc(OC)c(OC)c(OC)c2)cc1OC(C)=O`, the growth is 7.97% (active) in the assay on NCI/ADR-RES ovarian; 55.2% in the assay on T-47D breast; 8.56% (active) with BT-549 breast; -16.3% (active) in the assay with MDA-MB-435 melanoma; 25.1% in the assay with SW-620 colon; 15.7% with MCF7 breast. For the same compound, the growth in the assay on HCT-116 colon is 6.24% (active); in the assay with HCC-2998 colon, 25.5%; in the assay on KM12 colon it was 11.2%.

In the case of `CC[C@H](C)[C@H](NC(=O)C12C3C4C1C1C2C3C41NC(C)=O)C(=O)N(C)[C@H](C[C@@H](OC(C)=O)c1nc(C(=O)N[C@@H](Cc2ccccc2)C[C@H](C)C(=O)OC)cs1)C(C)C` (stereo partly specified), the growth in the assay with NCI/ADR-RES ovarian was 89.7%; with T-47D breast it was 70.1%; in the assay on BT-549 breast, 5.96% (active); in the assay with MDA-MB-435 melanoma, -32.9% (active); with SW-620 colon, 21%; with MCF7 breast it was 15.2%. Moreover, the growth with HCT-116 colon is 6.15% (active); in the assay on HCC-2998 colon, 24.1%; in the assay with KM12 colon, 14.8%.

As for `CNC12C3C4C1C1C2C3C41C(=O)N[C@H](C(=O)N(C)[C@H](C[C@@H](OC(C)=O)c1nc(C(=O)N[C@@H](Cc2ccccc2)C[C@H](C)C(=O)OC)cs1)C(C)C)C1CC1` (stereo partly specified), the growth is 62% with NCI/ADR-RES ovarian; 50.9% with T-47D breast; -34.7% (active) with BT-549 breast; -18.5% (active) with MDA-MB-435 melanoma; 53.1% in the assay with SW-620 colon; 15.7% with MCF7 breast. In addition, the figures for the growth with HCT-116 colon, in the assay on HCC-2998 colon and in the assay on KM12 colon were 2.93% (active), -60.8% (active) and -9.24% (active), respectively.

Turning to `Nc1nnnc2nc[nH]c12`, the growth in the assay with NCI/ADR-RES ovarian is 0.552% (active); in the assay with T-47D breast, -26.6% (active); with BT-549 breast it was 43.8%; in the assay with MDA-MB-435 melanoma it was -11.8% (active); with SW-620 colon it was 11%; with MCF7 breast, 15.3%. In addition, the growth is -11.8% (active) in the assay with HCT-116 colon, 17.1% in the assay with HCC-2998 colon and 25.6% in the assay on KM12 colon.

For `Clc1ccc(CO/N=C(\Cn2ccnc2)c2ccc(Cl)cc2Cl)c(Cl)c1`, the growth in the assay on NCI/ADR-RES ovarian was -12.2% (active); in the assay with T-47D breast, 101%; with BT-549 breast it was -44% (active); with MDA-MB-435 melanoma, -13.2% (active); with SW-620 colon it was 8.71% (active); in the assay with MCF7 breast, 0.337% (active). The growth with HCT-116 colon is -79.3% (active); with HCC-2998 colon, 3.92% (active); in the assay on KM12 colon it was -1.07% (active).

For `CCOC(=O)C(Cc1ccc(N(CCCl)CCCl)cc1)NC(=O)C(CC(C)C)NC(C)=O` (stereo unspecified), the growth is 46.6% with NCI/ADR-RES ovarian; 22.5% in the assay on T-47D breast; 65% with BT-549 breast; 44.4% in the assay on MDA-MB-435 melanoma; 9.17% (active) in the assay on SW-620 colon; 21.3% in the assay on MCF7 breast. Moreover, the growth with HCT-116 colon was 23.6%; in the assay on HCC-2998 colon, 50.8%; in the assay with KM12 colon, 71.6%.

Take `COC(=O)[C@@H](C)C[C@H](Cc1ccccc1)NC(=O)c1nc([C@@H](C[C@H](C(C)C)N(C)C(=O)[C@@H](NC(=O)[C@H]2CCCCN2C)C(C)C)OC(C)=O)sc1C(C)C`: the growth in the assay on NCI/ADR-RES ovarian is 8.7% (active); in the assay with T-47D breast, 53.1%; in the assay on BT-549 breast it was -35.6% (active); with MDA-MB-435 melanoma, -46.8% (active); in the assay on SW-620 colon, 24.9%; in the assay on MCF7 breast it was 18.3%. In addition, the values for the growth in the assay on HCT-116 colon, in the assay on HCC-2998 colon and with KM12 colon were -5.54% (active), 3.15% (active) and 1.85% (active), respectively.

For `CCCC(C)C1(CC)C(=O)NC(=O)N(C)C1=O` (stereo unspecified), the growth in the assay with NCI/ADR-RES ovarian was 104%; in the assay with T-47D breast it was 87%; in the assay with BT-549 breast it was 105%; with MDA-MB-435 melanoma it was 97.9%; with SW-620 colon, 101%; in the assay on MCF7 breast it was 103%. Further, the values for the growth in the assay on HCT-116 colon, with HCC-2998 colon and in the assay on KM12 colon were 114%, 97.9% and 110%, respectively.
